Drawing on PubChem BioAssay (NCI), this text covers growth for seven compounds.

About 83,000 compounds went through this panel and 20% of them were active in at least one assay; those are over-represented in the sample as a whole.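 Interpretation: 100, growth as untreated; towards 0, rising growth inhibition; 0, no net growth; 0 to -100, cell death. Compounds scoring below 10 were considered active.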 Unmarked numbers belong to inactive results. Activity calls are given as the source filed them.

Among the test systems are DU-145 prostate; K-562 leukemia; MALME-3M melanoma; MDA-MB-231 breast; RXF 393 renal; SF-268 CNS; SF-295 CNS; SF-539 CNS; UACC-257 melanoma; M14 melanoma; HCT-15 colon; HT29 colon; SNB-75 CNS; SNB-19 CNS; U251 CNS; PC-3 prostate; SK-MEL-5 melanoma; UACC-62 melanoma; LOX IMVI melanoma; SK-MEL-28 melanoma.
Common to all, as to experiment: NCI-60 one-dose screen, 48 h (100 = growth as untreated, 0 = no growth, -100 = all killed)
Holding throughout (conditions): 10 µM unless noted

Take `CCCCNC(=O)Oc1ccc(/C(=C(/C)Cc2ccc(OC)cc2)c2ccc(OCCN3CCCCCC3)cc2)cc1`: the growth is 91.6% with DU-145 prostate; 10.3% with K-562 leukemia; 99.5% in the test with MALME-3M melanoma; 81.5% in the test with MDA-MB-231 breast; 75.1% with RXF 393 renal; 83.5% in the test on SF-268 CNS. Besides, the growth was 92.2% with SF-295 CNS; 95.4% in the test with SF-539 CNS; 94.4% in the test on UACC-257 melanoma; 91.1% in the test on M14 melanoma; 27.8% with HCT-15 colon; 3.69% (active) in the test on HT29 colon. For the same compound, the growth in the test with SNB-75 CNS is 79.2%; in the test on SNB-19 CNS, 85.8%; in the test with U251 CNS, 62.5%; with PC-3 prostate, 65.5%; with SK-MEL-5 melanoma, 82.7%; in the test with UACC-62 melanoma it was 79.1%. The growth in the test on LOX IMVI melanoma is 14%; with SK-MEL-28 melanoma it was 95%.
`CNC(=O)c1cc(Oc2ccc3c(c2)sc2nc(-c4ccc(OC)cc4)cn23)ccn1`: the growth in the test with DU-145 prostate was 8.28% (active); in the test with K-562 leukemia, 33.8%; in the test with MALME-3M melanoma it was 68.3%; in the test with MDA-MB-231 breast, 62.2%; in the test on RXF 393 renal, 45.7%; with SF-268 CNS, 80.1%. Further, the growth with SF-295 CNS was 14.1%; in the test on SF-539 CNS, 83.6%; with UACC-257 melanoma it was 46.5%; in the test on M14 melanoma, 57.9%; with HCT-15 colon, 52.7%; in the test on HT29 colon, 65.6%. The growth was 76.8% in the test with SNB-75 CNS; 79.8% in the test with SNB-19 CNS; 81.8% in the test on U251 CNS; 58.3% in the test on PC-3 prostate; 20.3% in the test on SK-MEL-5 melanoma; 40.2% in the test on UACC-62 melanoma. The growth is 82.1% with LOX IMVI melanoma and 67.9% in the test with SK-MEL-28 melanoma.
With `Cc1ccc(C(=O)Nc2cccc(C#Cc3cccc4[nH]nc(N)c34)c2)cc1C(F)(F)F`, the growth in the test with DU-145 prostate is 78.4%; in the test on K-562 leukemia it was 6.95% (active); with MALME-3M melanoma, 6.04% (active); with MDA-MB-231 breast, 55.4%; in the test with RXF 393 renal, 41.2%; with SF-268 CNS, 60.8%. Besides, the growth with SF-295 CNS was 78.1%; in the test with SF-539 CNS, 8.47% (active); with UACC-257 melanoma, 68%; in the test on M14 melanoma, 21.6%; with HCT-15 colon it was 48.9%; in the test on HT29 colon, 27.3%. The growth is 88.4% in the test with SNB-75 CNS; 113% in the test with SNB-19 CNS; 81.5% with U251 CNS; 69.8% in the test with PC-3 prostate; 73.3% in the test on SK-MEL-5 melanoma; 41.1% with UACC-62 melanoma. The values for the growth with LOX IMVI melanoma and in the test on SK-MEL-28 melanoma were 25.4% and 41.7%, respectively.
For `COC(=O)c1c2c(c(C)[n+]([O-])c1C)C(=O)C(NCc1cccc(Cl)c1)=CC2=O`, the growth in the test with DU-145 prostate is 38.3%; with K-562 leukemia, 6.86% (active); in the test on MALME-3M melanoma, -96.2% (active); in the test on MDA-MB-231 breast, 3.99% (active); in the test on RXF 393 renal, 34.3%; in the test with SF-268 CNS, 16.2%. For the same compound, the growth was 42.5% in the test with SF-295 CNS; 4.07% (active) in the test with SF-539 CNS; -37.5% (active) in the test with UACC-257 melanoma; 1.44% (active) in the test with M14 melanoma; 7.55% (active) with HCT-15 colon; 5.87% (active) in the test on HT29 colon. Moreover, the growth was 127% in the test on SNB-75 CNS; 9.37% (active) in the test on SNB-19 CNS; -6% (active) with U251 CNS; 4.17% (active) in the test on PC-3 prostate; -77.7% (active) in the test on SK-MEL-5 melanoma; -42.6% (active) with UACC-62 melanoma. In addition, the results for the growth in the test on LOX IMVI melanoma and with SK-MEL-28 melanoma were 11.7% and 63%, respectively.
As to `Nc1ccc(-c2csc(-n3[nH]c(=O)ccc3=O)n2)cc1`, the growth in the test with DU-145 prostate was 107%; in the test on K-562 leukemia, 103%; in the test on MALME-3M melanoma, 101%; in the test with MDA-MB-231 breast it was 101%; with RXF 393 renal it was 93.8%; in the test with SF-268 CNS it was 102%. In addition, the growth with SF-295 CNS was 102%; in the test on SF-539 CNS, 105%; with UACC-257 melanoma, 103%; with M14 melanoma, 96.2%; in the test with HCT-15 colon, 89.1%; with HT29 colon it was 94.5%. The growth in the test with SNB-75 CNS was 99%; in the test on SNB-19 CNS, 98.6%; with U251 CNS, 100%; with PC-3 prostate it was 96.2%; with SK-MEL-5 melanoma it was -99.6% (active); in the test on UACC-62 melanoma, 101%. The results for the growth in the test with LOX IMVI melanoma and with SK-MEL-28 melanoma were 102% and 108%, respectively.
As to `Cc1ccc2nc(NC(=O)CSc3nc(-c4ccccc4)c(C#N)c4nnnn34)sc2c1`, the growth is 119% with DU-145 prostate; 97.8% with K-562 leukemia; 109% in the test on MALME-3M melanoma; 113% in the test on MDA-MB-231 breast; 120% with RXF 393 renal; 113% in the test on SF-268 CNS. Besides, the growth in the test on SF-295 CNS is 103%; in the test with SF-539 CNS it was 100%; in the test on UACC-257 melanoma, 108%; in the test with M14 melanoma, 99.5%; in the test with HCT-15 colon, 113%; in the test with HT29 colon, 106%. Further, the growth in the test with SNB-75 CNS was 96.6%; in the test with SNB-19 CNS it was 102%; in the test with U251 CNS, 104%; in the test on PC-3 prostate, 99.7%; in the test with SK-MEL-5 melanoma, 102%; in the test with UACC-62 melanoma it was 94.7%. Also, the values for the growth with LOX IMVI melanoma and with SK-MEL-28 melanoma were 96.3% and 111%, respectively.
Consider `Cc1ccc(-c2nc(N3CCNCC3)c3oc(-c4ccc(C)cc4)nc3n2)cc1`, for which the growth in the test on DU-145 prostate was 11.9%; in the test with K-562 leukemia it was -75% (active); in the test with MALME-3M melanoma it was 93.6%; in the test on MDA-MB-231 breast it was -72.1% (active); in the test on RXF 393 renal, 73.4%; in the test with SF-268 CNS, 28.5%. The growth is 108% in the test with SF-295 CNS; 95.8% with SF-539 CNS; 103% with UACC-257 melanoma; -94.3% (active) with M14 melanoma; -88% (active) with HCT-15 colon; -94.7% (active) with HT29 colon. In addition, the growth in the test with SNB-75 CNS is 89%; in the test with SNB-19 CNS, 39.1%; in the test with U251 CNS it was -98.5% (active); in the test with PC-3 prostate, -90.2% (active); with SK-MEL-5 melanoma, 96.5%; with UACC-62 melanoma it was 95.4%. Besides, the growth was -79.6% (active) in the test on LOX IMVI melanoma and 83.6% with SK-MEL-28 melanoma.
